Only some compounds are listed: those with a hit (about 4.3% of all), similar ones and a draw of the others.
NR3A LBD binder = NR3A (human) ligand-binding domain modulation; 340,000 compounds, 2.5% hits; AID 1259313; Tm shift relative to glycine control, % at 25 µM; NR3A LBD differential scanning fluorimetry, Tm shift; 0% = protein alone, 100% = glycine-bound protein;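 active means melting temperature shift of at least 10% of the positive control shift, at one fixed dose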
rCAG binder = r(CAG) repeat RNA binding; TO-PRO-1 dye displacement fluorescence; inhibition, % at 3 µM; 370,000 compounds, 1.3% hits; AID 651821;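 active means inhibition above the plate cutoff, the mean of all test compounds on that plate plus 3 SD, cut at about 35% in these data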;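 further: 0% = DMSO alone and 100% = 100 µM mitoxantrone as full dye displacement; higher means more dye released from RNA so lower well fluorescence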
FAS TE block = FAS thioesterase (human) inhibition; inhibition, % at 15 µM; 360,000 compounds, 0.67% hits; recombinant FAS-TE, OMFH fluorogenic substrate, fluorescence endpoint;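 active means compounds whose normalised, plate-corrected inhibition of enzyme fluorescence in the single-dose primary screen is 50% or more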;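 further: 0% = DMSO with enzyme and 100% = substrate without enzyme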
NadD block = blocks S. aureus nicotinate mononucleotide adenylyltransferase | purified NadD enzyme, colorimetric absorbance read-out | inhibition, % at 20 µM | 360,000 compounds, 0.78% hits | AID 602399; in the data active means inhibition above about 26%
* hit, by the source's call; · = no result given.

SMILES	NR3A LBD binder	rCAG binder	FAS TE block	NadD block
COc1cccc(Oc2cn[nH]c2-c2ccc(OCC(=O)NN)cc2O)c1	-2	14	-134	5
O=C(Nc1ccc(F)cc1)Nc1ccccc1F	3	-1	-1	0
Cc1ncc2c(n1)-c1cc(F)ccc1SC2	-2	1	-1	-1
CN(C)S(=O)(=O)N1CCN(C(=O)c2cccc(Br)c2)CC1	11*	0	-6	8
NS(=O)(=O)c1ccc(NC(=O)c2cc(-c3ccccc3O)n[nH]2)cc1	34*	12	-11	-9
CCN(CC)c1ccc(NC(=O)/C=C\c2ccccc2Cl)cc1	26*	11	18	-3
CCCCOc1cccc(C(=O)Nc2ccc(NC(=O)c3ccco3)cc2)c1	12*	0	0	2
Cc1cccc2[nH]c(-c3ccc(NC(=O)c4ccco4)cc3)nc12	31*	1	11	4
COCCn1c(C)cc(C(=O)CSc2nc3ccccc3c(=O)n2Cc2ccco2)c1C	12*	1	25	1
COC(=O)C1CN(Cc2ccccc2)CCS(=O)(=O)N1Cc1ccccc1 (centres undefined)	·	-1	·	·
CCOc1ccc(C(F)(F)F)cc1NC(=O)c1ccc(OC)c([N+](=O)[O-])c1	-2	0	37	-7
Cc1nc(Cl)cc(N/N=C/c2ccc(O)cc2)n1	26*	-2	-1	-7
COc1cc2c(c(OC)c1OC)[C@@]1(c3ccccc3)CCCC[C@H]1[C@@H]2NC(=O)C(F)(F)F	·	1	·	·
CC(C)CN1C(=O)C[C@]2(C(=O)N(C)c3ccc(NC(=O)C(C)(C)C)cc32)C1c1ccccc1 (some centres undefined)	·	0	·	·
O=C(Cc1nnc(NC(=O)Nc2ccc(Cl)cc2)s1)NCc1ccccc1	16*	33	0	7
Cc1ncc(CO)c(/C=N/NC(=S)Nc2ccc(F)cc2)c1O	-3	13	-18	-2
CN(Cc1ccc(F)cc1)C(=O)c1ccc(NS(=O)(=O)c2ccccc2)cc1	13*	2	0	-3
Cc1ccccc1C(=O)N1CCc2cc(-c3nc(NC(=O)Cc4ccc5c(c4)OCO5)sc3C)ccc21	-7	·	43	47*
Cc1cc2c(=O)oc(-c3ccc(F)cc3)nc2s1	-1	-2	32	-10
Cc1ccc(NC(=O)CN2C(=O)N/C(=C/c3cc(C)n(-c4ccc(C(=O)O)cc4)c3C)C2=O)cc1	-1	37*	2	11
N#C/C(=C\c1ccc(Cl)cc1)c1nc(-c2ccco2)cs1	-5	2	20	19
COC(=O)[C@H](C(C)C)N(Cc1cn(Cc2ccccc2)nn1)S(=O)(=O)c1ccc(F)cc1Br	·	1	·	·
Cc1[nH]nc(SCC(=O)Nc2cccc(O)c2)c1[N+](=O)[O-]	22*	4	-2	7
Cc1cc(N/N=C/c2ccc(O)cc2)c2cccc(C)c2n1	12*	19	-3	9
COC(=O)c1[nH]c2ccc(F)cc2c1NC(=O)C1=COCCO1	17*	-2	-1	-2
SMILES	NR3A LBD binder	rCAG binder	FAS TE block	NadD block
Cc1ccc(CN2CCCCC(NC(=O)c3ccc(C)cc3)C2=O)cc1 (centres undefined)	·	-1	·	·
C=CCN1[C@@H](Cc2ccccc2)COc2cc(F)ccc2S1(=O)=O	·	0	·	·
Cc1ccc(-c2nc3ncccn3c2NC(=O)c2cccc(C)c2)cc1	·	2	·	·
Cc1ccc(COc2ccc(/C=N/NC(=O)c3nnn(-c4nonc4N)c3COc3ccc(F)cc3)cc2)cc1	21*	1	7	23
COc1cccc2c(SCC(=O)N/N=C/c3ccc(O)cc3O)cc(C)nc12	26*	23	-2	3
O=C(COC(=O)c1ccc(NS(=O)(=O)c2cccs2)cc1)Nc1nc2c(F)c(F)c(F)cc2s1	10	·	11	50*
CCc1nnc(NS(=O)(=O)c2ccc(NC(=O)CCC(=O)O)cc2)s1	-2	-2	-3	4
CCOC(=O)c1ccc(NC(=O)Oc2cc(C)c(Cl)cc2C(C)C)cc1	15*	1	6	-3
CC(C)C[C@@H]1COc2cc(NCCCN3CCOCC3)ccc2S(=O)(=O)N1	·	-1	·	·
CC[C@@H]1C=C(C(=O)O)[C@H](c2ccc(F)cc2)N1S(=O)(=O)c1ccc(C)cc1	0	3	-8	-4
COc1ccc(C(C)(C)C)cc1N1C(=O)[C@@H]2CSCCS(=O)(=O)N2C1=O	·	8	·	·
O=C(Nc1cccc(C(=O)Nc2cccc(Br)c2)c1)c1ccccc1	35*	12	24	5
Cc1cc(C)c(S(=O)(=O)/N=C2\C=CC(=O)C(Cl)=C2)c(C)c1	12*	·	17	47*
COc1ccc(NC(=O)COC(=O)C2CCC2)cc1Cl	18*	-5	-2	3
C/C(=N\NC(=O)c1ccc(C)cc1C)c1ccc2c(c1)Nc1ccccc1S2	12*	9	4	8
COc1ccc2[nH]c(C(=O)N/N=C/c3ccccc3OC)cc2c1	6	11	6	1
CN1CCCCC(NC(=O)c2ccccc2)C1=O (centres undefined)	·	2	·	·

Bioassay records: PubChem BioAssay, several laboratories
